Screens deposited in PubChem BioAssay by Johns Hopkins Ion Channel Center.
Shown are actives, neighbours in structure and some others; about 1.6% of the full set was active somewhere.
KCNQ2 block – inhibitors of rat KCNQ2 potassium channel; O88943; CHO-K1 KCNQ2, FluxOR thallium flux, 20 min; active compounds read low; B-score at 10 µM; 310,000 compounds, 1.1% hits;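 active = fluorescence ratio B-score at most minus 3 library SDs, with starting brightness B-score within 2 library SDs, cut at about -5.5 in these data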
Target sequence (O88943 whole entry, looked up): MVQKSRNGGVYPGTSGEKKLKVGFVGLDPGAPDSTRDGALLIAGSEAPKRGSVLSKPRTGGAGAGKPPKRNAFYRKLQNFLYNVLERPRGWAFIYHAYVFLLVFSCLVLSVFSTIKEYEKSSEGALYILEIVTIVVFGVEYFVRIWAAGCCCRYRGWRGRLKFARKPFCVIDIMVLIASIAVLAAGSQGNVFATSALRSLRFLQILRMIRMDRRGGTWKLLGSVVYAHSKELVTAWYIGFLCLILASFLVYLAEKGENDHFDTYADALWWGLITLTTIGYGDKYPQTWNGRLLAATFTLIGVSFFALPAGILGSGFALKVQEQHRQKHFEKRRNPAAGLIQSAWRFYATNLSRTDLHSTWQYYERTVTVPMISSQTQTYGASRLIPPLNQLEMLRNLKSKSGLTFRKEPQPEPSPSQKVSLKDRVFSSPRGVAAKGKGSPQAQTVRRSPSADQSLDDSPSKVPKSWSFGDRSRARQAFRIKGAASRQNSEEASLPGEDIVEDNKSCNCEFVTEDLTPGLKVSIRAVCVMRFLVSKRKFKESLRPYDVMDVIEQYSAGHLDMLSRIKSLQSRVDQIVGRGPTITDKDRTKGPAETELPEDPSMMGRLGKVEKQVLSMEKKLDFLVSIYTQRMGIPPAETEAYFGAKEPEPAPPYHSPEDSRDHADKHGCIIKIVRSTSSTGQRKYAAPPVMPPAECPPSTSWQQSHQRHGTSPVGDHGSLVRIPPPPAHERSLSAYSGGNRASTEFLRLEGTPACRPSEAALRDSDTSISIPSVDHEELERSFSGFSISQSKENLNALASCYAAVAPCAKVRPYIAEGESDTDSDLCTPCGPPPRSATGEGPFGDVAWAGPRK
KCNQ2 pot – potentiators of rat KCNQ2 potassium channel | AID 2239 | CHO-K1 KCNQ2, FluxOR thallium flux fluorescence; active compounds read high | O88943 | 310,000 compounds, 0.54% hits | B-score at 10 µM;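 active = fluorescence ratio B-score at least 3 SD of library B-scores, with initial fluorescence B-score within 3 of them, cut at about 5.3 in these data; same plate scores as AID 2156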;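 note: B-score of peak minus minimum over baseline fluorescence ratio after K+ and Tl+ stimulus; positive B-score means potentiation of KCNQ2 with more thallium influx and brighter signal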
KCNQ2 inh conf – rat KCNQ2 channel inhibition, confirmatory screen; 1,000 compounds, 57% hits; shares compounds with KCNQ2 block; KCNQ2-expressing cells, thallium flux; active compounds read low; AID 493025; activity change, negative = inhibition, % at 10 µM;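 note: 0% = vehicle wells and values are ratio percent relative to vehicle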
KCNQ1 spec – selectivity of KCNQ2 inhibitors against human KCNQ1; 1,000 compounds, 15% hits; activity change, negative = inhibition, % at 10 µM; shares compounds with KCNQ2 block; KCNQ1-expressing cells, FluxOR thallium flux fluorescence; active compounds read low;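 active = activity change at least 3 SD of negative controls below their mean in both duplicate wells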;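 note: CHO cells stably transfected with KCNQ1 and depolarized by potassium stimulus; peak minus minimum fluorescence over baseline after thallium addition; 0% = vehicle negative control and -100% = blank without thallium stimulus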
CHO Tl ctr – counter-screen for KCNQ2 inhibitors: effect in parental CHO cells. 1,000 compounds, 14% hits. shares compounds with KCNQ2 block. thallium flux counter-screen; active compounds read low. activity change, % at 10 µM;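 note: 0% = vehicle negative controls with stimulus buffer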
KCNQ2 patch conf – confirmation of rat KCNQ2 potassium channel inhibitors; calls only at 10 µM; 550 compounds, 49% hits; KCNQ2-expressing cells, automated patch clamp current; shares compounds with KCNQ2 block
Active calls of the source: *; i = inactive; . = not tested or not shown; + = active, no number. Unless noted, the rule behind the calls is not given here.

SMILES | KCNQ2 block | KCNQ2 pot | KCNQ2 inh conf | KCNQ1 spec | CHO Tl ctr | others
Cc1ccc(-c2nn(-c3ccccc3)cc2CN(Cc2ccccc2)C(=O)c2ccco2)o1 | -15.1* | -15.1 | -47.0%* | -48.5%* | -49.5%* | KCNQ2 patch conf=i
COc1ccc(F)cc1S(=O)(=O)N1CCN(c2ccccn2)CC1 | i | . | . | . | .
Cc1cc(C(c2ccc(C)o2)c2ccc(C)o2)c(O)c([N+](=O)[O-])c1 | -8.88* | -8.88 | i | i | i
FC(F)(F)c1ccc(Cl)c(NC(=S)NC2CC2)c1 | i | . | . | . | .
Cc1ccccc1NC(=O)c1c2c(nc3ccccc13)CCC2 | -6.91* | -6.91 | i | i | i
CCn1c(SCc2ccc(C#N)cc2)nnc1-c1cccc(Cl)c1 | i | . | . | . | .
Cc1nn(C)c(C(=O)Sc2ccccc2)c1[N+](=O)[O-] | -7.89* | -7.89 | -33.0%* | i | i | KCNQ2 patch conf=i
CCOc1ccc(/C(O)=C2/C(=O)C(=O)N(CC3CCCO3)C2c2cccs2)cc1 (configuration not stated) | i | . | . | . | .
Clc1cccc(Cl)c1CSc1cc2c(nn1)-c1ccccc1CC2 | -8.52* | -8.52 | i | i | i
CN(c1ccccc1C(=O)NCc1ccccc1Cl)S(=O)(=O)c1ccccc1 | -10.1* | -10.1 | i | i | i
CC(c1nccs1)N(C)C(=O)c1cn(Cc2cccc3ccccc23)nn1 (configuration not stated) | i | 0.06 | . | . | .
Cc1c(N2C(=O)c3ccccc3C2(O)c2ccccc2)c(=O)n(-c2ccccc2)n1C (configuration not stated) | i | . | . | . | .
Cc1ccc(NCCC(=O)c2cccs2)cc1C | -6.65* | -6.65 | i | i | i
CCCCCN(C(=O)CCC(=O)OCc1cccc(F)c1)c1c(N)n(CCCC)c(=O)[nH]c1=O | i | . | . | . | .
CCOC(=O)C1CCN(C(=O)CCNC(=O)c2cc(OC)c(OC)c(OC)c2)CC1 | i | . | . | . | .
CC1CCCC(C)N1C(=O)COC(=O)Cc1c[nH]c2ccccc12 (configuration not stated) | i | . | . | . | .
COc1ccc(C(CNC(=O)c2ccc(S(=O)(=O)N3CCCC3)cc2)N2CCOCC2)cc1 (configuration not stated) | i | . | . | . | .
CCOC(=O)C1CCCN(C(=O)Cn2nc(C)n3c(cc4c(OC)cccc43)c2=O)C1 (configuration not stated) | i | 0.99 | . | . | .
O=C(CSc1nncc(=O)[nH]1)NC1CCCCC1 | i | 2.28 | . | . | .
CCn1c(COc2ccc(OC)cc2)nc2ccccc21 | i | . | . | . | .
Cc1onc(-c2ccccc2Cl)c1C(=O)NCCn1c(C)cc2ccccc21 | -11.9* | -11.9 | -35.5%* | i | i | KCNQ2 patch conf=+
O=S(=O)(c1ccc(Cl)cc1)N1CCC2(CC1)CO2 | i | . | . | . | .
O=c1c2cnn(-c3ccccc3)c2nc(-c2cccs2)n1-c1ccc(Cl)cc1 | i | . | . | . | .
COc1cccc(-c2nc(CS(=O)(=O)CC(=O)N3CCOCC3)c(C)o2)c1 | i | . | . | . | .
Cc1cc(OCC(=O)N(C)C2CCCCC2)cc(C)c1Cl | -7.43* | -7.43 | -43.0%* | -46.5%* | -37.5%* | KCNQ2 patch conf=+
SMILES | KCNQ2 block | KCNQ2 pot | KCNQ2 inh conf | KCNQ1 spec | CHO Tl ctr | others
COc1ccc(-n2c(=O)c3c4c(sc3n(CC(=O)NCC3CCCO3)c2=O)CCCC4)c(OC)c1 (configuration not stated) | i | . | . | . | .
COc1cccc(C(=O)NCC(=O)OCc2ccc(F)cc2Cl)c1 | i | . | . | . | .
O=C(NC1CCCCC1)N(Cc1ccccc1)Cc1ccco1 | -8.08* | -8.08 | i | i | i
COc1ccc(C(CNC(=O)c2oc3cc(Br)ccc3c2C)N2CCCCC2)cc1 (configuration not stated) | i | . | . | . | .
O=Nc1c(O)n(Cc2c(Cl)cccc2Cl)c2ccccc12 | i | 0.3 | . | . | .
NC(=S)N/N=C/c1ncc(C(F)(F)F)cc1Cl | i | . | . | . | .
COc1ccc(CS(=O)(=O)CC(C)(O)c2ccccc2Cl)cc1 (configuration not stated) | i | . | . | . | .
Cc1ccc(S(=O)(=O)N2CCN(C(=O)C3CSC4(C)CCC(=O)N34)CC2)cc1C (configuration not stated) | i | . | . | . | .
Cc1ccccc1NC(=O)c1ccccc1N(C)S(=O)(=O)c1ccccc1 | -7.63* | -7.63 | -20.5%* | i | i | KCNQ2 patch conf=+
COc1ccc(CN2CCNC(=O)C2CC(=O)N2CCCN(C(C)=O)CC2)c(OC)c1 (configuration not stated) | i | . | . | . | .
CS(=O)(=O)NNC(=O)Cn1nnc(-c2ccc(OCc3ccccc3Cl)cc2)n1 | i | . | . | . | .
CCSc1nnc(-c2cccc(S(=O)(=O)N(CC)CC)c2)n1Cc1ccccc1 | -10.3* | -10.3 | i | i | i
COc1ccc(NC(=O)CC2C(=O)N(Cc3ccccc3)C(=S)N2CCN2CCOCC2)cc1 (configuration not stated) | i | . | . | . | .
Cc1ccc(S(=O)(=O)c2nc(-c3ccco3)oc2SC(C)C)cc1 | i | . | . | . | .
Cn1c(NCc2cccc(Br)c2)nc2ccccc21 | -8.98* | -8.98 | -33.5%* | -28.0%* | -22.0%* | KCNQ2 patch conf=+
CCOC(=O)/C(=N\Nc1ncnc2ccccc12)c1ccc(C)cc1 | i | . | . | . | .
CN(C(=O)c1cccc(C#CC(C)(C)O)c1)C1CCCN(Cc2ccccc2F)C1 (configuration not stated) | i | . | . | . | .
CC(C)c1nnc(NC(=O)CC23CC4CC(CC(C4)C2)C3)s1 | i | . | . | . | .
Cc1ccc(C2(O)CN(c3ccccc3)C3=[N+]2CCS3)cc1 (configuration not stated) | i | . | . | . | .
CC1=C(C(=O)OCC2CCCCC2)C(c2ccc(O)cc2)NC(=O)N1 (configuration not stated) | i | 1.68 | . | . | .
O=C(NC(NC1CCS(=O)(=O)C1)C(=O)c1cccs1)c1ccccc1 (configuration not stated) | i | . | . | . | .
COc1cc(NS(=O)(=O)c2ccc(Br)cc2)c(OC)cc1NC(=O)c1ccco1 | i | . | . | . | .
COC(=O)c1ccccc1NC(=O)CSCC(=O)Nc1ccc(F)cc1 | i | 1.96 | . | . | .
O=C(COc1ccc2ccccc2c1)N1c2ccccc2Sc2ccccc21 | -8.87* | -8.87 | -27.5%* | i | i | KCNQ2 patch conf=i
CN(C)CCNc1ncnc2c1sc1nc(N3CCCC3)c3c(c12)CC(C)(C)OC3 | i | 4.81 | . | . | .
SMILES | KCNQ2 block | KCNQ2 pot | KCNQ2 inh conf | KCNQ1 spec | CHO Tl ctr | others
COc1cc(OC)cc(C(=O)NCC2CCCN(Cc3cccc(C(C)=O)c3)C2)c1 (configuration not stated) | i | . | . | . | .
COc1cc(OC)cc(C(=O)N(Cc2nc(-c3cccc(C)c3)no2)C(C)C)c1 | i | . | . | . | .
CN1C(=O)[C@H]2[C@@H](/C=C/c3ccccc3)N3C(=O)CN(Cc4ccccn4)C(=O)[C@@]3(C)[C@H]2C1=O | i | . | . | . | .
COc1cc2c(cc1NC(=O)c1ccc(C(C)(C)C)cc1)CCCC2 | -7.22* | -7.22 | i | i | i
CCC(C(=O)N1CCN(c2ccccc2OC)CC1)c1ccccc1 (configuration not stated) | i | . | . | . | .
COc1ccc(N2CCC(CNC(=O)Nc3ccc(C)c(C)c3)C2)cc1 (configuration not stated) | i | 1.19 | . | . | .
O=C(CN1C(=O)C(c2ccccc2)Oc2cccnc21)NCc1ccccc1F (configuration not stated) | -6.83* | -6.83 | -21.5%* | i | i | KCNQ2 patch conf=+
O=C(COC(=O)CCSc1ccc(Cl)cc1)NCc1ccccc1Cl | i | 0.33 | . | . | .
O=C(/C=C/c1cccc(C(F)(F)F)c1)Nc1cccc(C(F)(F)F)c1 | -8.24* | -8.24 | i | i | i
COc1ccc2ncc(S(=O)(=O)c3ccccc3)c(N3CCN(c4ccccc4)CC3)c2c1 | i | . | . | . | .
